An excerpt weighted towards active compounds, which were near 2.9% of everything screened.
TSHR antagonist: Antagonists of the Thyroid Stimulating Hormone Receptor: HTS campaign | activity change, negative = inhibition, % at 11.5 µM | TSHR-expressing cells, TSH-stimulated cAMP HTRF, 2 h; active compounds read low | Thyrotropin receptor (Homo sapiens), P16473 | hit rate 0.2% among 330,000;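 active = activity change below a set negative limit, meaning inhibition stronger than a set level, cut at about -70% in these data; inconclusive = activity change between two set negative limits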; note: % is set by controls: 0 for no effect and ±100 for the full control effect
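Freshly harvested TSHR cells receive pin-tooled compound, then EC80 TSH at 4nM final. After 2 hours at 37 deg C, antibody in lysis buffer and cAMP-d2 are added; 30 minutes at ambient temperature precede the HTRF read.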
DRD3 agonist: qHTS of D3 Dopamine Receptor Agonist: qHTS. D(3) dopamine receptor (Homo sapiens), P35462. hit rate 0.58% among 410,000. max activation, %. D3R DiscoveRx beta-arrestin cells, luminescence, 90 min; in the data active = max activation above about 30%; note: 0% is about no effect
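Cells at 1500/well, incubated overnight, then treated with pinned compounds (dopamine as control) for 90 min at 37 degrees C. DiscoveRx reagent added for 30 - 60 minutes at room temperature; luminescence read.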
DRD3 antagonist: qHTS of D3 Dopamine Receptor Antagonist: qHTS. D(3) dopamine receptor (Homo sapiens), P35462. D3R cells, DiscoveRx beta-arrestin luminescence, antagonist mode; active compounds read low. max response, negative = inhibition, %. hit rate 2.5% among 360,000; in the data active = max response below about -50%; inconclusive = no clear call, values can overlap the other calls; note: % is set by controls: 0 for no effect and ±100 for the full control effect
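Cells expressing the human receptor were seeded at 1500 cells/well, incubated overnight at 37 degrees C in 5% CO2, then exposed to library compounds with dopamine controls for 90 minutes at 37 degrees C before luminescent detection.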
B2AR arrestin: qHTS assay of beta-arrestin-biased ligands of beta2-adrenergic receptor; Beta-2 adrenergic receptor (Homo sapiens), P07550; beta-arrestin recruitment to beta2AR, cell-based reporter; Potency, µM (titrated, usually from 46.1 µM), for the others: at the top dose activation, actives largely listed as activators; hit rate 0.02% among 330,000; AID 492947, 2010; active = well fitted activation curve with a large enough effect; inconclusive = small, poorly fitted or top-dose-only effect;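 note: potency is the fitted concentration of half-maximal effect; 0% = DMSO controls and full agonism = EC100 isoproterenol or metaproterenol; nearly all actives have a fitted effect of over 65% in size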
Target sequence (P07550 whole entry, looked up): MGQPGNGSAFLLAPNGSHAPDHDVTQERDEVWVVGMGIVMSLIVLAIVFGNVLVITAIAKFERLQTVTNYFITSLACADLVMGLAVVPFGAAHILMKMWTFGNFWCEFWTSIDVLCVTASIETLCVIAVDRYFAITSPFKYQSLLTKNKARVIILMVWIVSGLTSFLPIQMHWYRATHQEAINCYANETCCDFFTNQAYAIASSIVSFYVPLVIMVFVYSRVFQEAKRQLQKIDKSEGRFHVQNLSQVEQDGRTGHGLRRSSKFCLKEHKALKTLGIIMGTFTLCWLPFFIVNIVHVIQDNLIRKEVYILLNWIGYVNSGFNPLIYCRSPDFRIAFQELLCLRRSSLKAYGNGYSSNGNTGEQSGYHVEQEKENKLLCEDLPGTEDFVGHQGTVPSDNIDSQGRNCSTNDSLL
The depositor's hits bear a star; ? = inconclusive; / = no result shown; ! = not active in a repeat.

SMILES	TSHR antagonist	DRD3 agonist	DRD3 antagonist	B2AR arrestin
COc1ccc(/C=C/C(=O)NC(=S)NNC(=O)Cc2cccs2)cc1OC	9	1	-72*	1%
C(=N\N1CCN(Cc2cccc3ccccc23)CC1)/c1cccnc1	-82*	-23	-11	0%
OC1(Cc2cc(-c3ccccc3)no2)CCN(CCCc2ccccc2)CC1	-3	-8	-75*	1%
COc1cccc(NC(=S)N(CCCN2CCC(C)CC2)Cc2cccs2)c1	-3	-41	-84*	0%
Cc1ccc(-n2ncc(C(=O)NCCCN3CCc4ccccc4C3)c2C2CCN(C(=O)OC(C)(C)C)CC2)c(C)c1	/	-40	/	/
CC(C)N=c1scc(-c2ccco2)n1/N=C/c1ccc(O)c(O)c1	-43	19	5	-1%
COc1cc(NC(C)CCCN)c2ncccc2c1Oc1ccccc1 (stereo not given)	10	7	-56*	0%
CCc1c(C2(O)CCCCC2)[nH]c2cnccc12	-10	-7	-53*	0%
Clc1ccc(N2CCN(Cc3ccc(Br)o3)CC2)cc1	-8	-22	-52*	0%
O=C1NC(=S)SC1=C1CCCCCC1	-81*	1	?	0%
O=C(COc1ccccc1F)Nc1ccc(Cl)c(-c2nc3ccccc3[nH]2)c1	/	0	/	/
Cc1c(C(=O)Nc2ccc(S(=O)(=O)N(C)C3CCN(C)CC3)cc2)oc2c(Cl)cccc12	-2	-11	-66*	0%
CN1CCN(C(=O)Nc2cccc(Cl)c2)c2cccnc21	/	1	/	/
O=C(O)c1cccc(N2C(=O)c3cc([N+](=O)[O-])cc4cc([N+](=O)[O-])cc(c34)C2=O)c1	-16	-25	-58*	-1%
Cc1ccc(S(=O)(=O)NCc2ccccc2)cc1	20	9	10	0%
CCOc1cc(CNc2ccc(N3CCOCC3)cc2)cc(Br)c1OCC	-9	37*	16	-1%
CCCn1c(CCC(=O)O)ccc1-c1cccs1	11	1	-11	-1%
Cc1nn(Cc2ccc([N+](=O)[O-])cc2)c(=O)n1-c1ccc(F)cc1	6	12	-7	0%
Cc1ccc(C)c(NC(=O)Cn2nnc(C(=O)NCCc3ccccc3)c2N)c1	/	-9	/	/
Cc1csc2nc(COc3ccccc3NC(=O)c3ccc(C(C)(C)C)cc3)cc(=O)n12	/	10	/	/
CC(=O)Nc1ccc(/C=N/NC(=O)CCN2CCN(c3ccccc3)CC2)cc1	-1	-4	-84*	0%
Cc1cc(NC(=O)CSc2nnc(-c3cccc(Cl)c3)o2)no1	3	-7	-5	-1%
CCC(CN(C)C)Oc1cc(NCc2ccccc2)c2ncn(C(C)C)c2c1 (stereo not given)	-5	-18	-55*	0%
COc1ccc(-c2nc(SCC(=O)c3ccc(OC)c(Br)c3)n[nH]2)cc1	/	-23	/	/
CC[C@@]1([C@@H]2O[C@@H]([C@H]3O[C@@](O)(CO)[C@H](C)C[C@@H]3C)C[C@@H]2C)CC[C@H]([C@]2(C)CC[C@]3(C[C@H](O)[C@@H](C)[C@@H]([C@@H](C)[C@@H](OC)[C@H](C)C(=O)O)O3)O2)O1 (stereo in doubt)	/	75*!	/	/
SMILES	TSHR antagonist	DRD3 agonist	DRD3 antagonist	B2AR arrestin
Cc1ccc(NS(=O)(=O)c2ccc(NC(=O)N3CCCC3)cc2)cc1C	/	3	/	/
CC(C)(C)OC(=O)N1CCCN(C(c2cc3ccccc3o2)c2nnnn2C(C)(C)C)CC1 (stereo not given)	/	6	2	/
Cn1c(CCN2CCN(c3ccccn3)CC2)nc2cc(NC(=O)COc3ccccc3)ccc21	-18	44*	-13	0%
CC(C)c1ccc(C(=O)Nc2ccc(-c3nc4ccccc4s3)c(Cl)c2)cc1	/	27	/	/
O=C(NCC(c1ccco1)N1CCc2ccccc2C1)c1ccccc1 (stereo not given)	-5	-34	-53*	0%
COc1cccc(-c2nnc(SCC(=O)N3CCCc4ccccc43)o2)c1	16	1	-52*	0%
O=C(/C=C/c1ccncc1)c1ccc(NC(=O)c2ccccc2F)cc1	-27	-24	-67*	-1%
CC(NC(=O)/C(C#N)=C/c1ccc([N+](=O)[O-])o1)c1ccccc1 (stereo not given)	-48	-7	-96*	0%
COC(=O)c1c(Oc2ccc(C(C)=O)cc2)nnc(-c2ccccc2)c1-c1ccccc1	/	2	/	/
Cc1ccc(N(C(=O)CNC(=O)c2ccco2)C(C(=O)NC2CCCC2)c2cccnc2)cc1 (stereo not given)	-4	7	-23	0%
COCC(=O)Nc1cc(Sc2ccccc2)ccc1N=C(NC(=O)OC)NC(=O)OC	/	11	/	/
Cc1cc(N2CCN(C)CC2)nc(-c2ccccc2O)n1	-15	-10	-28	1%
c1ccc(CN2CCN(Cc3c[nH]c4ccccc34)CC2)cc1	2	-46	-60*	0%
CC(C)(C)C(=O)NC(NC(=S)Nc1sc2c(c1C#N)CCCC2)C(Cl)(Cl)Cl (stereo not given)	-43	9	-55*	0%
Cc1ccc(CNC(=O)c2ccc(N3CCC4(CC3)CC(c3ccccc3)=NO4)c([N+](=O)[O-])c2)cc1	-1	-5	-61*	1%
NS(=O)(=O)c1ccc(CNC(=O)/C=C/c2cccc(Cl)c2)cc1	6	2	7	-1%
COc1ccc(-n2c(-c3ccccc3F)nc3c(cnn3-c3ccc(C)cc3)c2=O)cc1	/	-10	/	/
COc1ccc(CC2(CO)CCN(Cc3ccc4c(c3)CCO4)CC2)cc1	12	-28	?	4%
O=C(NCC(c1ccco1)N1CCN(c2ccccc2)CC1)C(=O)NC1CCCCC1 (stereo not given)	-3	37*	3	0%
COc1ccc(OC)c(CN2CCN(Cc3ccc(OC)c(OC)c3OC)CC2)c1	/	-5	?	/
CCN(CC)CCNC(=O)C12CC3CC(CC(C3)C1)C2	4	-9	-63*	0%
CCOC(=O)c1sc(C)c2c1NC1(CCCCC1)NC2=O	-11	47*	4	-1%
Nc1sc(-c2ccccc2)cc1C(=O)N1CCNCC1	/	-21	-54*	/
O=C(c1cnc2sccn2c1=O)N1CCN(c2ccccc2Cl)CC1	-3	6	-7	-1%
O=C(Nc1ccc(N2CCN(C(=O)c3ccccc3)CC2)cc1)c1ccc([N+](=O)[O-])o1	-29	-16	-56*	0%
O=C(COc1ccc(Cl)cc1)Nc1ccccc1C(=O)OCc1cc(=O)n2ccsc2n1	/	-2	/	/
O=C(Nc1nc2ccccc2n1CCN1CCCCC1)C1CCCCC1	-2	-15	-62*	0%
COC(=O)c1cc(C)nc2c1C(=O)C(=O)C=C2N1CCOCC1	24	0	-100*	0%
